Data taken from PubChem BioAssay AID1159580 (chemical genetic matrix, 2015).
Screen size: about 5,500 compounds; about 2,000 (36%) were called active. Another 18% or so got no clear call; they are omitted. Rule as the data show it: active = normalized growth mostly below about 0.91 (no sharp cut-off); inconclusive = no clear call, values can overlap the other calls; inactive = mostly above about 0.92. This is one part of the list.

Experiment: chemical genetic growth profiling, strain panel (AID 1159580);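 also: tested at 20 µM; growth read once vehicle control cultures reached saturation at 30 °C; 1 = growth at the plate median or of vehicle wells; lower values mean less growth of the strain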
Conditions: S. cerevisiae deletion strains, growth OD

Measured: normalized growth

Cc1cn[nH]c1
active: locus YDR195W, strain ref2 1.16 [resistant]
inactive: locus YAL021C, strain ccr4, active compounds read low 1.05 | locus YAL026C, strain drs2, active compounds read low 1.02 | locus YAL030W, strain snc1, active compounds read low 1.03 | locus YAL040C, strain CLN3, active compounds read low 0.992 | locus YBL061C, strain skt5, active compounds read low 1.02 | locus YBR009C, strain hhf1, active compounds read low 1.02 | locus YBR023C, strain chs3, active compounds read low 1.03 | locus YBR171W, strain sec66, active compounds read low 1.04 | locus YBR231C, strain swc5, active compounds read low 1.04 | locus YBR279W, strain paf1, active compounds read low 1.02 | locus YCL011C, strain gbp2, active compounds read low 1.02 | locus YCL016C, strain dcc1, active compounds read low 1.02 | locus YCL061C, strain MRC1 (second series), active compounds read low 0.99 | locus YCL069W, strain vba3, active compounds read low 1.03 | locus YCR088W, strain abp1, active compounds read low 1.01 | locus YDL005C, strain med2, active compounds read low 1.03 | locus YDL040C, strain nat1, active compounds read low 1.01 | locus YDR001C, strain nth1, active compounds read low 1.01 | locus YDR069C, strain doa4, active compounds read low 1.06 | locus YDR137W, strain rgp1, active compounds read low 1.01 | locus YDR150W, strain NUM1, active compounds read low 0.986 | locus YDR159W, strain sac3, active compounds read low 0.99 | locus YDR297W, strain sur2, active compounds read low 1.02 | locus YDR334W, strain swr1, active compounds read low 1.03 | locus YDR335W, strain msn5, active compounds read low 1.02 | locus YDR363W, strain ESC2, active compounds read low 1.02 | locus YDR392W, strain spt3, active compounds read low 1.1 | locus YEL003W, strain gim4, active compounds read low 1.02 | locus YEL037C, strain rad23, active compounds read low 1.01 | locus YEL061C, strain CIN8 (second series), active compounds read low 1.01 | locus YER002W, strain NOP16, active compounds read low 1.01 | locus YER015W, strain faa2, active compounds read low 1.02 | locus YER016W, strain bim1, active compounds read low 1.01 | locus YER111C, strain swi4, active compounds read low 1.02 | locus YER155C, strain BEM2 (second series), active compounds read low 1.13 | locus YFR010W, strain ubp6, active compounds read low 1.05 | locus YGL167C, strain pmr1, active compounds read low 1.02 | locus YGL173C, strain kem1, active compounds read low 1.01 | locus YGL227W, strain vid30, active compounds read low 1.01 | locus YGL240W, strain doc1, active compounds read low 1.05 | locus YGL253W, strain hxk2, active compounds read low 1.01 | locus YGR078C, strain PAC10, active compounds read low 0.984 | locus YHR013C, strain ard1, active compounds read low 1.1 | locus YHR027C, strain rpn1, active compounds read low 1.03 | locus YHR030C, strain SLT2, active compounds read low 0.971 | locus YHR079C, strain IRE1, active compounds read low 0.962 | locus YHR142W, strain chs7, active compounds read low 1.06 | locus YJL092W, strain hpr5, active compounds read low 1.02 | locus YJL095W, strain BCK1 (second series), active compounds read low 1.02 | locus YJL095W, strain BCK1, active compounds read low 1.03 | locus YJL115W, strain asf1, active compounds read low 1.01 | locus YJL129C, strain trk1, active compounds read low 1.06 | locus YJL154C, strain vps35, active compounds read low 1.02 | locus YJL164C, strain tpk1, active compounds read low 1.03 | locus YJL166W, strain qcr8, active compounds read low 1.03 | locus YJR066W, strain TOR1, active compounds read low 0.924 | locus YJR075W, strain HOC1, active compounds read low 1.02 | locus YKL160W, strain elf1, active compounds read low 1.01 | locus YKR026C, strain gcn3, active compounds read low 1.01 | locus YKR091W, strain srl3, active compounds read low 1.02 | locus YLL001W, strain dnm1, active compounds read low 1.02 | locus YLL026W, active compounds read low 1.02 | locus YLL041C, strain sdh2, active compounds read low 1.02 | locus YLR027C, strain aat2, active compounds read low 1.01 | locus YLR113W, strain HOG1, active compounds read low 1.02 | locus YLR221C, strain rsa3, active compounds read low 1.02 | locus YLR258W, strain gsy2, active compounds read low 1.03 | locus YLR262C, strain YPT6 (second series), active compounds read low 1.02 | locus YLR320W, strain mms22, active compounds read low 1.08 | locus YLR342W, strain FKS1, active compounds read low 1.03 | locus YLR357W, strain rsc2, active compounds read low 1.09 | locus YLR370C, strain arc18, active compounds read low 1.03 | locus YLR384C, strain iki3, active compounds read low 1.01 | locus YML120C, strain ndi1, active compounds read low 1.01 | locus YMR058W, strain fet3, active compounds read low 1.03 | locus YMR125W, strain sto1, active compounds read low 1.03 | locus YMR129W, active compounds read low 1.01 | locus YMR205C, strain PFK2, active compounds read low 1.08 | locus YMR231W, strain pep5, active compounds read low 1.02 | locus YMR307W, strain GAS1, active compounds read low 1 | locus YNL071W, strain lat1, active compounds read low 1.06 | locus YNL153C, strain GIM3, active compounds read low 1.02 | locus YNL175C, strain NOP13, active compounds read low 0.994 | locus YNL183C, strain NPR1, active compounds read low 0.934 | locus YNL197C, strain WHI3, active compounds read low 0.996 | locus YNL209W, strain ssb2, active compounds read low 1.02 | locus YNL224C, strain SQS1, active compounds read low 1.02 | locus YNL248C, strain rpa49, active compounds read low 1.02 | locus YNL322C, strain KRE1 (second series), active compounds read low 1.02 | locus YNL322C, strain KRE1, active compounds read low 0.974 | locus YNR049C, strain mso1, active compounds read low 1.01 | locus YOR001W, strain rrp6, active compounds read low 1.03 | locus YOR070C, strain gyp1, active compounds read low 1.02 | locus YOR080W, strain dia2, active compounds read low 1.04 | locus YOR083W, strain WHI5 (second series), active compounds read low 1.01 | locus YOR083W, strain WHI5, active compounds read low 1.02 | locus YOR106W, strain vam3, active compounds read low 1.03 | locus YOR231W, strain MKK1, active compounds read low 0.985 | locus YOR265W, strain rbl2, active compounds read low 1.02 | locus YOR270C, strain vph1, active compounds read low 1.08 | locus YOR290C, strain snf2, active compounds read low 1.03 | locus YPL051W, strain arl3, active compounds read low 1.02 | locus YPL055C, strain LGE1, active compounds read low 1.02 | locus YPL078C, strain atp4, active compounds read low 1.04 | locus YPL106C, strain sse1, active compounds read low 1.1 | locus YPL240C, strain hsp82, active compounds read low 1.01 | locus YPL241C, strain CIN2, active compounds read low 0.981 | locus YPL256C, strain CLN2, active compounds read low 0.938
